Bioassay records as filed in PubChem BioAssay.
tim23-1 inh – growth inhibitors of tim23-1 mutant yeast | AID 463212 | inhibition, % at 20 µM | 330,000 tested, 1.3% active | S. cerevisiae tim23-1 growth, BacTiter-Glo luminescence, 24 h;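 active means growth inhibition of the mutant yeast at or above 50%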;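 further: temperature-sensitive mutant grown at 25 °C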
TIM10 inh – growth inhibitors of TIM10 yeast strain | S. cerevisiae TIM10 strain growth, BacTiter-Glo luminescence, 24 h | 330,000 tested, 1.4% active | AID 463195 | inhibition, % at 10 µM;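 active means inhibition of 40% or more at the single tested concentration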;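 further: wild-type TIM10 isogenic control strain grown at permissive 25 °C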
ATG4B inh – inhibitors of human ATG4B cysteine protease; ATG4B cleavage of LC3-PLA2, NBD-HPC fluorescence, 1 h; inhibition, % at 8.33 µM; AID 504462; Q9Y4P1; 340,000 tested, 0.51% active; in the data active means inhibition above about 40%
Target sequence (Q9Y4P1 whole entry, looked up): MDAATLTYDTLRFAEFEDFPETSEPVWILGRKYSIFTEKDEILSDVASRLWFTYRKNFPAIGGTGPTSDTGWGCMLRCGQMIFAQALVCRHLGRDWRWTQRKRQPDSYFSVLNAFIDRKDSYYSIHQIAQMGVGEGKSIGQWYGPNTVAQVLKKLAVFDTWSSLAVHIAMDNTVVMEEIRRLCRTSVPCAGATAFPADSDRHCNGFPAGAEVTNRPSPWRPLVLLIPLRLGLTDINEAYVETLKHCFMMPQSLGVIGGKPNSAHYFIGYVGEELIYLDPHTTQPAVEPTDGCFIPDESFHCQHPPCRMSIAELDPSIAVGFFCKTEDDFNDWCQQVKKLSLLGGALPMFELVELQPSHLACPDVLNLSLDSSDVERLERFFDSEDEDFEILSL
PfHsp90 yeast 2 – reduces growth (ATP signal) of yeast expressing P. falciparum Hsp90; S. cerevisiae expressing PfHsp90, BacTiter-Glo ATP, 48 h; yeast lacking PDR1 and PDR3 efflux regulators; inhibition, % at 9.4 µM; 310,000 tested, 0.32% active;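 active means every replicate shows inhibition above about 80%, whatever the replicate mean, limit read from the data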
tim10-1 inh – inhibits growth of tim10-1 mutant yeast; S. cerevisiae tim10-1 ts strain growth, BacTiter-Glo, 24 h; inhibition, % at 20 µM; 330,000 tested, 2.2% active;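 active means inhibition of at least 40%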;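 further: mutant grown at 25 °C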
SKKanGAS inh – SKKanGAS growth inhibition. S. pyogenes SKKanGAS, kanamycin growth, BacTiter-Glo, 6 h. 300,000 tested, 1.3% active. inhibition, % at 7.5 µM. AID 1662;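 active means mean replicate score, as percent of positive control median, at least 50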;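 further: strain carries kanamycin resistance gene driven by streptokinase promoter and grows in 40 µg/ml kanamycin; loss of luminescence reflects streptokinase promoter inhibition or plain growth inhibition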
tim10-1 conf – tim10-1 yeast growth inhibition, confirmed. shares compounds with tim10-1 inh. S. cerevisiae tim10-1 ts strain growth, BacTiter-Glo, 24 h. inhibition, % at 20 µM. 7,400 tested, 56% active;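 active means inhibition of yeast growth at or above a set limit in either of two repeat tests at 20 µM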;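 further: tim10-1 mutant grown at permissive 25 °C to find synthetic lethal compounds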
A number is an active result; . = inactive; / = no result shown. In the library only some 4.7% were active in any assay of this set; here they are far more common.

SMILES	tim23-1 inh	TIM10 inh	ATG4B inh	PfHsp90 yeast 2	tim10-1 inh	SKKanGAS inh	tim10-1 conf
CCOc1ccccc1N1C(=O)CC(Sc2n[nH]c(-c3ccccc3)n2)C1=O (stereo not given)	.	.	.	.	53	.	53
Cc1cc(Cl)ccc1OC(C)C(=O)N1CCCN(C(=O)C(C)Oc2ccc(Cl)cc2C)CC1 (stereo not given)	.	.	.	.	43.8	.	.
Cc1ccc(/C=C(\C#N)c2nn(-c3ccccc3)c(N)c2C#N)cc1	.	.	.	.	40.4	.	.
COc1cccc(NC(=O)c2cccc(C(=O)Nc3cccc(OC)c3)n2)c1	.	.	.	.	.	.	/
N#Cc1c(N)n(CCNC(=O)c2cccs2)c2nc3ccccc3nc12	.	.	.	.	.	.	/
N/C(=N\OC(=O)c1cccc2ccccc12)c1ccncc1	.	.	.	.	48.9	.	39.5
Cc1ccc(N2C(=O)CC(SCC(=O)Nc3ccc(S(N)(=O)=O)cc3)C2=O)cc1 (stereo not given)	.	.	.	.	.	.	/
COc1ccc(C2N(c3ccccn3)C(=O)C3CCCN32)c(OC)c1 (stereo not given)	.	.	.	/	.	.	/
CCOc1ccc(NC2=C(OC)C(=O)c3ccccc3C2=O)cc1	.	.	.	.	44.3	.	.
CCSc1nnc(-c2cnn(-c3ccccc3)c2-n2cccc2)n1C	.	.	.	.	.	.	/
O=C(Nc1ccccc1N1CCCCC1)c1ccc([N+](=O)[O-])o1	.	.	.	/	51	/	51
Nc1nc(SCC(=O)Nc2ccccc2)[nH]c(=O)c1-c1ccccc1	.	.	.	.	.	.	/
COc1cc(Cl)c(C)cc1NC(=S)NN	.	.	.	.	41	.	.
O=C(c1ccccc1)N1CCCC(c2ccc(Cl)cc2)=N1	.	.	.	/	.	.	/
Cc1ccc(-c2nn3c(C)nnc3c3ccccc23)cc1S(=O)(=O)N1CCN(CCO)CC1	.	.	.	.	44	.	.
O=C(c1ccc2c(c1)OCO2)N1CCC2(CC1)Oc1ccc(F)cc1C(=O)C21CC(c2ccccc2)=NO1 (stereo not given)	.	.	.	.	41.8	.	34.5
COc1ccc(-c2csc(N3CCN(C(=O)c4ccco4)CC3)n2)cc1	.	.	.	.	.	.	/
O=S(=O)(Nc1cccnc1)c1cccc(C(F)(F)F)c1	.	.	.	/	.	.	/
Cc1ccnc(NC(=O)/C=C/c2cccs2)c1	.	.	.	.	.	.	/
CCc1ccc(/C=C/c2c([N+](=O)[O-])c(=O)n(C)c(=O)n2C)cc1	.	.	.	.	40	50	35
CC(C)C(=O)N1CCC2(CC1)Oc1ccc(F)cc1C(=O)C21CC(c2ccc(Cl)cc2)=NO1 (stereo not given)	.	.	.	/	46.9	.	.
CN1C(=O)/C(=C/c2cccc(Cl)c2)Sc2ccc(C(=O)N3CCCC3)cc21	.	.	.	/	52	.	.
Cc1cc(C)cc(OC(C)C(=O)Nc2ccc3c(c2)n(C)c(=O)n3C)c1 (stereo not given)	.	.	.	.	.	.	/
O=C(NC1CCCCC1)C(c1cccs1)N(Cc1cccs1)C(=O)c1cccs1 (stereo not given)	.	.	.	.	45	.	26
CCCCS/C(=C(/C#N)C(N)=O)c1cc2c([nH]1)CCCC2	.	.	.	/	45	.	38
SMILES	tim23-1 inh	TIM10 inh	ATG4B inh	PfHsp90 yeast 2	tim10-1 inh	SKKanGAS inh	tim10-1 conf
Brc1ccc(CSc2nnc(-c3ccccn3)n2Cc2ccco2)cc1	.	.	50.1	/	40.2	.	33.3
O=C(Nc1cc(Br)ccc1O)C1CC(c2c(F)cccc2Cl)=NO1 (stereo not given)	.	.	.	.	.	.	/
CC1=CC2=C(OC1N(C)C)c1cccc3cccc(c13)C2=O (stereo not given)	.	.	.	/	47	.	55
CCc1ccc(OCC(=O)NC2CCCCC2)c(Br)c1	.	.	.	.	.	.	/
COc1ccccc1C(=O)O/N=C(\N)c1ccccn1	.	.	.	.	.	.	/
COc1ccc(CCNC(=O)CCc2nc3sc4c(c3c(=O)[nH]2)CCCC4)cc1	.	.	.	.	97	.	.
O=S(=O)(CCSc1nc2ccccc2o1)c1nc2ccccc2s1	.	.	.	.	.	.	/
